Shown are actives, neighbours in structure and some others; about 7.5% of the full set was active somewhere.
ELG1 genotox = genotoxicity induction in ELG1-luciferase HEK293T cells. HEK293T ELG1-luciferase reporter, luminescence, 16 h. Potency, µM (series often up to 46 µM), inactives show at the top dose activity change, positive = activation, actives largely listed as activators. hit rate 1.3% among 330,000. AID 504466; note: % of control where 0% means no effect; nearly all actives have a fitted effect of over 60% in size
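16 hr compound incubation (37 °C, 5% CO2) of HEK293T cells carrying luciferase-tagged ELG1; luciferase then measured by ONE-Glo luminescence after 30 min at RT.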
SMN2 splice enh = enhancers of SMN2 splice variant expression; HEK293 SMN2-luciferase splicing reporter, luminescence, 30-36 h; Potency, µM (highest dose often 46.1 µM), without a hit: top-dose activity change, positive = activation, most hits filed as activators; hit rate 2.8% among 210,000; AID 1458; note: % of control where 0% means no effect; nearly all actives have a fitted effect of over 55% in size
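HEK293 cells carry an SMN2 minigene-luciferase reporter in which exon 7 inclusion puts luciferase in frame. Cells were seeded at 2000 cells/well, attached for 10-12 hours, then exposed to compounds for 30-36 hours at 37C before ONE-Glo luminescence.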
Luc counter = blocks Kinase-Glo luciferase, a counter-screen artifact. Q27757. Kinase-Glo luciferase, ATP luminescence, 8 min. Potency, µM (doses to about 38.3 µM), without a hit: at the highest dose activity change, negative = inhibition, actives largely listed as inhibitors. hit rate 0.28% among 200,000. AID 1379; note: % is set by controls: 0 for no effect and ±100 for the full control effect; nearly all actives have a fitted effect of over 60% in size
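Kinase-Glo luciferase light output from ATP and luciferin was measured with 10 uM ATP, within the enzyme's linear range. Buffer: 50 mM imidazole pH 7.2, 50 mM KCl, 7 mM MgCl2, 0.01% Tween 20, 0.05% BSA; luminescence read after 8 min at ambient temperature.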
FLuc counter = inhibits or activates purified firefly luciferase, miR-21 counter-screen; Potency, µM (titrated, usually from 57.5 µM), for inactives: top-dose activity change, negative = inhibition, hits mostly inhibitors; purified FLuc, Km substrates, luminescence inhibition; AID 588342; hit rate 6.9% among 360,000;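 note: plate controls were vehicle for no effect and reference inhibitor for full effect; nearly all actives have a fitted effect of over 55% in size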
Target sequence (P08659 whole entry, looked up): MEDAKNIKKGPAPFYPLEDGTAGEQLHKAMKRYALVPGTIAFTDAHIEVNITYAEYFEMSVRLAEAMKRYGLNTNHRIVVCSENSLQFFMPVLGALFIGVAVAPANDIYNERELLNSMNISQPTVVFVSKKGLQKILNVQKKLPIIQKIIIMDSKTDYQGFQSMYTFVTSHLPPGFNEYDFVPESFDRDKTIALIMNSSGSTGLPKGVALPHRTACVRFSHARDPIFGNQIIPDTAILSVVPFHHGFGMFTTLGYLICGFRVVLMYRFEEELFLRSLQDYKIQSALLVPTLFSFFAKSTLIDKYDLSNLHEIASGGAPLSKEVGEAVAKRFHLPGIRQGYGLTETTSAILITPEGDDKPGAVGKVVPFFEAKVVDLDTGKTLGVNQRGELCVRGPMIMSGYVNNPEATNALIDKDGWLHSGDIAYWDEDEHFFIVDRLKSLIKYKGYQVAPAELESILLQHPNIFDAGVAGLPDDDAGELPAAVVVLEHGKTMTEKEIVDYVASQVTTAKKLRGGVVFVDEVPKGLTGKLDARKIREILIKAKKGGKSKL
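Purified P. pyralis luciferase, 10 nM final, with Km-level 10 uM D-luciferin and 10 uM ATP in 50 mM Tris acetate pH 7.5, 10 mM Mg acetate, 0.01% Tween-20, 0.05% BSA; 6-point qHTS titration about 60 µM downward; luminescence read.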
Rab9 prom act = Rab9 promoter activation. hit rate 2.8% among 320,000. Huh7 Rab9 promoter-luciferase reporter, luminescence, 24 h. Potency, µM (doses to about 9.22 µM), for inactives: at the highest dose activation, negative = inhibition, most hits filed as activators; note: % of control where 0% means no effect; nearly all actives have a fitted effect of over 60% in size
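Cell-based reporter: Huh7 stable for Rab9 promoter-driven luciferase, plated in reduced-serum medium with 10% FBS at 1500 cells/well, compound-treated 24 h at 37 °C, luminescence read after 10 min reagent.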
NPC1 promoter act = activators of NPC1 promoter. Huh7 NPC1 promoter luciferase reporter, 24 h. Potency, µM (series often up to 9.22 µM), inactives show top-dose activation, hits mostly activators. hit rate 2.4% among 320,000. AID 485313; note: % of control where 0% means no effect; nearly all actives have a fitted effect of over 60% in size
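Huh7 cells stably carrying NPC1 promoter–luciferase, plated in Opti-MEM with 10% FBS for 2 h, were exposed to compound in DMSO for 24 h at 37 °C; luciferase reagent was added for 10 min and luminescence read.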
* hit, by the source's call; [ ] = dose if it differs, or a comment. Calls come from the whole dose curve; as a rule, active = well fitted curve in the direction sought with a large enough effect; inconclusive = small, poorly fitted or top-dose-only effect, or another doubt; inactive = no such curve, though single readings can be large; an effect the other way counts as inactive or inconclusive. Potency is the fitted concentration of half-maximal effect.

Results for O=C(O)c1ccc(/C=C2\SC(=S)N(NC(=O)c3ccccc3)C2=O)cc1 ?
ELG1 genotox: -3.4%; FLuc counter: inconclusive; Rab9 prom act: -5.6%[1.84 µM]; NPC1 promoter act: 0.9%

Results for CC(C)CCOCc1nc2sc3c(c2c(=O)[nH]1)CCC(C)C3 (centres undefined) ?
ELG1 genotox: inconclusive; SMN2 splice enh: -34.0%; Luc counter: -1.6%; FLuc counter: -13.2%; Rab9 prom act: 20.2%; NPC1 promoter act: 19.8%

What do the screens show for `Oc1ccc(-c2nnc(SCC3CCCCC3)o2)cc1`?
ELG1 genotox: inconclusive; SMN2 splice enh: inconclusive; Luc counter: 12.5%; FLuc counter: 15.1µM*; Rab9 prom act: 2.82µM*; NPC1 promoter act: 3.16µM*

What do the screens show for `OCc1cnc(SCc2ccccc2)n1Cc1ccccc1`?
ELG1 genotox: -0.7%; SMN2 splice enh: -1.6%; Luc counter: -0.6%; FLuc counter: 0.1%; Rab9 prom act: -1.0%; NPC1 promoter act: -0.1%

How did O=C(NCc1ccncc1)c1ccc2nc(Cc3ccccc3F)oc2c1 do in these assays?
ELG1 genotox: -7.9%; FLuc counter: -3.9%; Rab9 prom act: 10.8%; NPC1 promoter act: -3.6%

What do the screens show for `COc1cccc(/C=C2\SC(=S)N(CCCC(=O)Nc3ccc(C(=O)O)cc3)C2=O)c1`?
ELG1 genotox: 1.1%; FLuc counter: 21.3µM*; Rab9 prom act: -13.4%; NPC1 promoter act: -3.4%

How did O=C(Nc1ccc(N2CCN(C(=O)c3ccccc3)CC2)cc1)c1ccc(Br)o1 do in these assays?
ELG1 genotox: -25.0%; SMN2 splice enh: -14.3%; Luc counter: 0.4%; FLuc counter: 0.6%; Rab9 prom act: 0.1%; NPC1 promoter act: 8.2%

Results for COc1ccc(OC)c(NC(=O)N2c3ccccc3Sc3ccccc32)c1 ?
SMN2 splice enh: -0.3%; FLuc counter: -11.2%

How did Oc1ccc2ccccc2c1/C=N/Nc1ccccc1 do in these assays?
ELG1 genotox: inconclusive; SMN2 splice enh: inconclusive; Luc counter: -0.2%; FLuc counter: 6.01µM*; Rab9 prom act: -0.1%; NPC1 promoter act: 0.0%

What do the screens show for `CCOC(=O)c1ccc(Nc2ncnc3c2cnn3C)cc1`?
ELG1 genotox: 11.5%; FLuc counter: -13.8%; Rab9 prom act: 2.7%; NPC1 promoter act: 1.8%

How did Cc1ccccc1N(C)C(=O)C1CCCN(c2ncnc3c2nc2n3CCCCC2)C1 (centres undefined) do in these assays?
ELG1 genotox: -4.3%; FLuc counter: 1.3%; Rab9 prom act: -4.1%; NPC1 promoter act: 1.5%

What do the screens show for `Cc1nc2cccnc2n1-c1cccc(C(=O)NCc2ccc(OC(C)C)cc2)c1`?
FLuc counter: -8.0%

How did CCCCOc1ccc(C(=O)NCCc2ccccc2)cc1 do in these assays?
ELG1 genotox: inconclusive; FLuc counter: 6.01µM*; Rab9 prom act: 1.12µM*; NPC1 promoter act: 0.316µM*

Results for Cc1ccc(-n2nc(C(=O)Nc3ccc(Cl)cn3)c3c4ccccc4n(C)c3c2=O)cc1 ?
SMN2 splice enh: -1.0%; FLuc counter: -2.6%

How did Cc1cccc(-n2ncc3c(NCc4cccs4)ncnc32)c1 do in these assays?
ELG1 genotox: inconclusive; SMN2 splice enh: 10µM*; Luc counter: -5.0%; FLuc counter: 9.53µM*; Rab9 prom act: inconclusive; NPC1 promoter act: 3.55µM*

Results for CCOC(=O)c1cccc(NC(=O)c2cc3c(Cl)nc4ccc(C)cc4c3s2)c1 ?
SMN2 splice enh: -0.5%; FLuc counter: -2.8%

How did CCN(C)c1ccc(/C=N\n2nnnc2N)cc1 do in these assays?
ELG1 genotox: 9.2µM*; SMN2 splice enh: 11.2µM*; Luc counter: 0.6%; FLuc counter: 12µM*; Rab9 prom act: 25.5%; NPC1 promoter act: -11.1%

How did COc1ccc(NC(=O)c2cc(-c3ccccc3)on2)cc1OC do in these assays?
ELG1 genotox: 6.2%; FLuc counter: -5.1%; Rab9 prom act: -1.0%; NPC1 promoter act: 0.9%

What do the screens show for `O=C(Nc1cccc(Cl)c1)NC1CC2CCC(C1)N2Cc1ccco1` (centres undefined)?
ELG1 genotox: -0.5%; SMN2 splice enh: 5.2%; Luc counter: 0.4%; FLuc counter: -1.9%; Rab9 prom act: 11.3%; NPC1 promoter act: 0.2%

What do the screens show for `CCOc1ccccc1NC(=O)CN1C(=O)CC(c2ccco2)Sc2ccccc21` (centres undefined)?
SMN2 splice enh: -33.4%; FLuc counter: inconclusive

Results for COc1ccccc1N1CCN(S(=O)(=O)c2ccc(-c3ccno3)cc2OC)CC1 ?
FLuc counter: -4.1%

How did CN(C)/C=N/C(=S)Nc1ccc(Cl)c(Cl)c1 do in these assays?
ELG1 genotox: inconclusive; SMN2 splice enh: 13.1%; Luc counter: -6.2%; FLuc counter: 16.9µM*; Rab9 prom act: 24.4%; NPC1 promoter act: 17.9%

Results for Cc1ccccc1C(=O)Nc1ccc(Br)cn1 ?
ELG1 genotox: 9.2µM*; FLuc counter: 10.7µM*; Rab9 prom act: 3.55µM*; NPC1 promoter act: inconclusive

Results for COc1ccc(/C=C2\SC(=O)N(CCC(=O)N3CCCCC3CCO)C2=O)cc1 (centres undefined) ?
ELG1 genotox: -2.4%; FLuc counter: 9.53µM*; Rab9 prom act: -1.3%; NPC1 promoter act: -3.5%

How did O=S(=O)(c1ccc(-c2cn3ccccc3n2)cc1)N1CCOCC1 do in these assays?
ELG1 genotox: 10.7%; SMN2 splice enh: -43.0%; Luc counter: -2.6%; FLuc counter: inconclusive; Rab9 prom act: 2.1%; NPC1 promoter act: 2.6%

What do the screens show for `Cc1ccc(C(=O)Nc2ccc(S(=O)(=O)NC3=NCCCCC3)cc2)c(C)c1`?
ELG1 genotox: -1.0%; FLuc counter: 12µM*; Rab9 prom act: -1.2%; NPC1 promoter act: -0.8%

Results for COC1CCC(C(=O)c2ccc3nc4c(cc3c2)CCCO4)CC1 (centres undefined) ?
SMN2 splice enh: 12.6µM*; Luc counter: 0.1%

How did Cc1ccsc1C(=O)Nc1ccc2c(c1)OCCO2 do in these assays?
ELG1 genotox: 2.06µM*; SMN2 splice enh: 2.24µM*; Luc counter: 10µM*; FLuc counter: 1.9µM*; Rab9 prom act: 0.631µM*; NPC1 promoter act: 1.26µM*

How did COc1ccc(Nc2nc3ccccc3n2C)cc1 do in these assays?
ELG1 genotox: 25.4%; FLuc counter: 15.1µM*; Rab9 prom act: 3.16µM*; NPC1 promoter act: 2.51µM*

What do the screens show for `COc1cc(/C=C/c2ccc3cccc(O)c3n2)ccc1O`?
ELG1 genotox: 16.4µM*; FLuc counter: 6.75µM*; Rab9 prom act: 3.16µM*; NPC1 promoter act: inconclusive

What do the screens show for `COc1ccc(-c2nn(-c3ccccc3)cc2C(=O)Nc2ccc(C(=O)O)cc2)cc1OC`?
ELG1 genotox: 16.0%; FLuc counter: 4.26µM*; Rab9 prom act: 15.7%; NPC1 promoter act: 17.9%

From PubChem
